From ChEMBL document CHEMBL1961873, “Compounds: GSK PKIS; Assays: Nanosyn kinase panel” (2012)

Legend:
[1] = target: T1, Mitogen-activated protein kinase 12 (Homo sapiens) (UniProt P53778); settings: at 1 µM;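 further: values are averaged p38gamma kinase inhibition readings, compounds tested at 1 µM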
T1 sequence (whole entry): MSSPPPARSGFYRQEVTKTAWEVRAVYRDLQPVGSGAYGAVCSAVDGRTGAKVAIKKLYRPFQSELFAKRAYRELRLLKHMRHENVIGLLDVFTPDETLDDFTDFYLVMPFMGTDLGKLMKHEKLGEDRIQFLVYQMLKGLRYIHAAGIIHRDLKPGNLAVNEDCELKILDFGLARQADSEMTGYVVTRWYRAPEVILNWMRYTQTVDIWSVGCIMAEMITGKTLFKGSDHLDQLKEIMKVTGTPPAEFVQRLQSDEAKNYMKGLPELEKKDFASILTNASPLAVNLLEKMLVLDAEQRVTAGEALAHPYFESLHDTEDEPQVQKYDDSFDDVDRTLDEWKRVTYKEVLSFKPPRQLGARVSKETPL

[2] = target: SRSF protein kinase 1 (Homo sapiens) (UniProt Q96SB4); settings: at 0.1 µM
Sequence of SRSF protein kinase 1 (Homo sapiens) (Q96SB4 whole entry, canonical isoform): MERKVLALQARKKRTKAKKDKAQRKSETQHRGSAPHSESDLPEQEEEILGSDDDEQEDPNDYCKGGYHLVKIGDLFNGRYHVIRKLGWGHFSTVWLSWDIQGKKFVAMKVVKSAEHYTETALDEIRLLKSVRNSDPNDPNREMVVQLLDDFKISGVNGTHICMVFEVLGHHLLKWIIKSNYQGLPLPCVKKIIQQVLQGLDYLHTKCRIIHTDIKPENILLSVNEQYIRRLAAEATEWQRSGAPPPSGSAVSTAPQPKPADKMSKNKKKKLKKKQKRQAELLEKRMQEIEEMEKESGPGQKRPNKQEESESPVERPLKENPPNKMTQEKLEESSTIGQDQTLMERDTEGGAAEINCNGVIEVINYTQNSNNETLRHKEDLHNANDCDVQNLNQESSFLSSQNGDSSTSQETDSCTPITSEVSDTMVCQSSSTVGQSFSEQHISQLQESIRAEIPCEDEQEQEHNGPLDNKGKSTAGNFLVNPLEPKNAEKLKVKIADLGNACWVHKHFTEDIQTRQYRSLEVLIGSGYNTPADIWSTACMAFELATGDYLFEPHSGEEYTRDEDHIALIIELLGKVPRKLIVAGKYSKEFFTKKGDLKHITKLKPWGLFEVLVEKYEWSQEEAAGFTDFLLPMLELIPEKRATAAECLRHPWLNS

[3] = target: SRSF protein kinase 1 (Homo sapiens) (UniProt Q96SB4); settings: at 1 µM
[4] = target: Phosphatidylinositol 4,5-bisphosphate 3-kinase catalytic subunit alpha isoform (Homo sapiens) (UniProt P42336); settings: at 0.1 µM
Sequence of Phosphatidylinositol 4,5-bisphosphate 3-kinase catalytic subunit alpha isoform (Homo sapiens) (P42336 whole entry, canonical isoform): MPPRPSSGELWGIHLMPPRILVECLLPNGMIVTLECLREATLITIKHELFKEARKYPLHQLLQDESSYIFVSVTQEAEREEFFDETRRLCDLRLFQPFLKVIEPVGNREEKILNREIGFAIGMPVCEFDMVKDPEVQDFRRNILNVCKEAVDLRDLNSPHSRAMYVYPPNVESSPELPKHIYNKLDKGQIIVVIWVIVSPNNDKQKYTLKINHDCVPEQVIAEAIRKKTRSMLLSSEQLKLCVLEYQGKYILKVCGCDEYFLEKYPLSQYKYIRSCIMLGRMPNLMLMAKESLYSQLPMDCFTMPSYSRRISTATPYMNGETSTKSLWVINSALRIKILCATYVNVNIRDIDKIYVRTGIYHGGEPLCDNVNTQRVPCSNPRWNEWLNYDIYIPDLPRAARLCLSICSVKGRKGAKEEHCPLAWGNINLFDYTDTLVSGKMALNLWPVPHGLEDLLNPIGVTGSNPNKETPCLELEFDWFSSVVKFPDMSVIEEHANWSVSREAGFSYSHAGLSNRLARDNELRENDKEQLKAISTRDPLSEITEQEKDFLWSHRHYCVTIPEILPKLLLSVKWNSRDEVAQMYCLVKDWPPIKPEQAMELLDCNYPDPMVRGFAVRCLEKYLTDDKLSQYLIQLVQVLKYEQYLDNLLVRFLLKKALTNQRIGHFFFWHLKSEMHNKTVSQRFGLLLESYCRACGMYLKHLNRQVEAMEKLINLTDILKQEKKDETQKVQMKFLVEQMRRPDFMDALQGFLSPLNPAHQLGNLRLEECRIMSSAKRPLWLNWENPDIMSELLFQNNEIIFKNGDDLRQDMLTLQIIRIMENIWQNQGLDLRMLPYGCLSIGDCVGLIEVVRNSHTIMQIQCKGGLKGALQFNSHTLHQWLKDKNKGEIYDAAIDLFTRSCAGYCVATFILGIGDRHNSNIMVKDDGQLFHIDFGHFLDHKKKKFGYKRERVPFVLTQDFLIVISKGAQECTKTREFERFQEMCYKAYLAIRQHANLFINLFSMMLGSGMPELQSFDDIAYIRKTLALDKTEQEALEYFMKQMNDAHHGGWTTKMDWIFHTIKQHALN

[5] = target: Phosphatidylinositol 4,5-bisphosphate 3-kinase catalytic subunit alpha isoform (Homo sapiens) (UniProt P42336); settings: at 1 µM
[6] = target: T2, Phosphatidylinositol 4,5-bisphosphate 3-kinase catalytic subunit delta isoform (Homo sapiens) (UniProt O00329); settings: at 0.1 µM
T2 sequence (whole entry): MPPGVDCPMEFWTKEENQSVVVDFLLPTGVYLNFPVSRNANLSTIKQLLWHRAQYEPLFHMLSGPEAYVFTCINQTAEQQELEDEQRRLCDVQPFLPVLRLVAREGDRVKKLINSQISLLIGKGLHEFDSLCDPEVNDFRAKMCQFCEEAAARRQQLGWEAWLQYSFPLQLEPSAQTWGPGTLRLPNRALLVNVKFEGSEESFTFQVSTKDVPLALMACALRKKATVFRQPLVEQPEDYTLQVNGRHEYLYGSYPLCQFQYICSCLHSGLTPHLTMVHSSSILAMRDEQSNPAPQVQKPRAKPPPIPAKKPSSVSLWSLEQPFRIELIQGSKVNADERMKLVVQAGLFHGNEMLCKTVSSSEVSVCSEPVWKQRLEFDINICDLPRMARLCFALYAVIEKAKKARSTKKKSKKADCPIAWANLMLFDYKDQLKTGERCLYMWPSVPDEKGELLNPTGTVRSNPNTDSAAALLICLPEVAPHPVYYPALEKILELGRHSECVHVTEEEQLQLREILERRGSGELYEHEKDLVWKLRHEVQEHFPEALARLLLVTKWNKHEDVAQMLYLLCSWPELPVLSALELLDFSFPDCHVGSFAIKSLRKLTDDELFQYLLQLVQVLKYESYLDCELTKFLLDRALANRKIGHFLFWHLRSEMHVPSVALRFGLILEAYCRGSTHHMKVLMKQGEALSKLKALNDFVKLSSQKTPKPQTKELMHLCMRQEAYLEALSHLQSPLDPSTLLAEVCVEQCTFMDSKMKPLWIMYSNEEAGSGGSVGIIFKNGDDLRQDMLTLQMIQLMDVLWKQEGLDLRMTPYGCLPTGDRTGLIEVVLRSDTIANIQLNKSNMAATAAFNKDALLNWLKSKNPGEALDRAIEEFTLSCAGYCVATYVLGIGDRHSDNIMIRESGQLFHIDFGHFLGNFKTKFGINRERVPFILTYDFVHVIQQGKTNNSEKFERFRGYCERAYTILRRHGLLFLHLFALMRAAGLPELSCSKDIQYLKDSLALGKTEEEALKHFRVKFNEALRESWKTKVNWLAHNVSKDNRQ

[7] = target: T2, Phosphatidylinositol 4,5-bisphosphate 3-kinase catalytic subunit delta isoform (Homo sapiens); settings: at 1 µM
[8] = target: Phosphatidylinositol 4-kinase beta (Homo sapiens) (UniProt Q9UBF8); settings: at 0.1 µM
Sequence of Phosphatidylinositol 4-kinase beta (Homo sapiens) (Q9UBF8 2-816 limits assumed): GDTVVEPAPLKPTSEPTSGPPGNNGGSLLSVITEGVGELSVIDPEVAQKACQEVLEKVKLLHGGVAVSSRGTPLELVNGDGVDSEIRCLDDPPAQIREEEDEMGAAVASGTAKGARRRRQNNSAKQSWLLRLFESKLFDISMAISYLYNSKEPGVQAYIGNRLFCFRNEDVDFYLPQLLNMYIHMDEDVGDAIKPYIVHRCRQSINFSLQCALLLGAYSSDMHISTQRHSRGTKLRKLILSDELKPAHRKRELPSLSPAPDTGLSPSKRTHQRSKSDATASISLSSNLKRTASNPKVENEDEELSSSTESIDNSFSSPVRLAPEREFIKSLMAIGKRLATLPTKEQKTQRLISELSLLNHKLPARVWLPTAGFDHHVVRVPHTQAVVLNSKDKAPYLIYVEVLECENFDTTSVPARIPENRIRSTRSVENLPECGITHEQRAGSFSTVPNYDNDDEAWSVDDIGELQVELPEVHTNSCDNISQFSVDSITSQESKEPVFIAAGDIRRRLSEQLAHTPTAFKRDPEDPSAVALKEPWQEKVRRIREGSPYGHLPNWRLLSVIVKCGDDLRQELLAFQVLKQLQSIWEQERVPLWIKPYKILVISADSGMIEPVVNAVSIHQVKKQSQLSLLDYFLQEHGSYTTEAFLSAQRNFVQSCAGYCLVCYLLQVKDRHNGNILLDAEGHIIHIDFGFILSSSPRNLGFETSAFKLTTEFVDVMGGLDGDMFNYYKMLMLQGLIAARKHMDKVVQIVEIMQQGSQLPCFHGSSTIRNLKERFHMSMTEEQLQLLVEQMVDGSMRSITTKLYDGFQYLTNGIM

[9] = target: Phosphatidylinositol 4-kinase beta (Homo sapiens) (UniProt Q9UBF8); settings: at 1 µM
[10] = target: Sphingosine kinase 1 (Homo sapiens) (UniProt Q9NYA1); settings: at 0.1 µM
Sequence of Sphingosine kinase 1 (Homo sapiens) (Q9NYA1 whole entry): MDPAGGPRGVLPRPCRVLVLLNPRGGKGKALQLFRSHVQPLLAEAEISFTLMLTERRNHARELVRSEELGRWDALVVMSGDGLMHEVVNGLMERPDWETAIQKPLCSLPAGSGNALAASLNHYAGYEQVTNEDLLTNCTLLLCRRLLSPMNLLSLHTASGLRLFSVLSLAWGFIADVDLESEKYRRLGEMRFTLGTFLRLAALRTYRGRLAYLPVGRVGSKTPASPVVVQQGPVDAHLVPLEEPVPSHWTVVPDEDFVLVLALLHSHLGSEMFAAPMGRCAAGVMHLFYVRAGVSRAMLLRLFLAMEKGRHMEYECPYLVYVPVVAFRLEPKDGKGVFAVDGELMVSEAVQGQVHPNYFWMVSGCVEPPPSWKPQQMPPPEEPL

[11] = target: Sphingosine kinase 1 (Homo sapiens) (UniProt Q9NYA1); settings: at 1 µM
[12] = target: T3, Sphingosine kinase 2 (Homo sapiens) (UniProt Q9NRA0); settings: at 0.1 µM
T3 sequence (whole entry): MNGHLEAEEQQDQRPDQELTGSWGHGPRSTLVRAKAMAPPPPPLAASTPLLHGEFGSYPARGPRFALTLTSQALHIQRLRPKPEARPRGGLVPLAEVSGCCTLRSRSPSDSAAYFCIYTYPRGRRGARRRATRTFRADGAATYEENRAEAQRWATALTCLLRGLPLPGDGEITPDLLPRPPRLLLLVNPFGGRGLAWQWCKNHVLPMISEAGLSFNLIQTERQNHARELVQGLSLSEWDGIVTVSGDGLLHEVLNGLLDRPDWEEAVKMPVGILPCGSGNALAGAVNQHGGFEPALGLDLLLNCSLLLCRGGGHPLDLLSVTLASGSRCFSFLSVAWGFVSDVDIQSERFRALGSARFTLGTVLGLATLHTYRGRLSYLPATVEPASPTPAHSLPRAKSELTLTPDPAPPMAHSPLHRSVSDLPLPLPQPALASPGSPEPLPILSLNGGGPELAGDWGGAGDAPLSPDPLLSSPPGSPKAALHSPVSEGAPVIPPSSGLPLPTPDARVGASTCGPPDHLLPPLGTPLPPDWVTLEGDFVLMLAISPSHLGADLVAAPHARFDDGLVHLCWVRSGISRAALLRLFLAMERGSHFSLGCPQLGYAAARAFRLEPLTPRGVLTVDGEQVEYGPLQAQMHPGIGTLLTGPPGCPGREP

[13] = target: T3, Sphingosine kinase 2 (Homo sapiens); settings: at 1 µM
[14] = target: Casein kinase II subunit alpha (Homo sapiens) (UniProt P68400); settings: at 0.1 µM
Sequence of Casein kinase II subunit alpha (Homo sapiens) (P68400 whole entry, looked up): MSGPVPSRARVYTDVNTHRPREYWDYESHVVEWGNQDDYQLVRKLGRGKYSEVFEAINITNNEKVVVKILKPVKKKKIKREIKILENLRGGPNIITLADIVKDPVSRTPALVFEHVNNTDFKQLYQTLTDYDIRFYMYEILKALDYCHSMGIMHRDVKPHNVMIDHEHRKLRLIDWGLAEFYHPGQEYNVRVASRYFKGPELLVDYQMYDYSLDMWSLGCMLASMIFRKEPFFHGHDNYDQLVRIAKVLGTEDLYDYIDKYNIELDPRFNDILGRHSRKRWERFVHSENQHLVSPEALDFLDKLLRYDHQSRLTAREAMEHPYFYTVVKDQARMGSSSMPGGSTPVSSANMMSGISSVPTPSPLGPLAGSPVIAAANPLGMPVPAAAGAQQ

[15] = target: Casein kinase II subunit alpha (Homo sapiens) (UniProt P68400); settings: at 1 µM
[16] = target: T4, Inhibitor of nuclear factor kappa-B kinase subunit alpha (Homo sapiens) (UniProt O15111); settings: at 0.1 µM
T4 sequence (whole entry): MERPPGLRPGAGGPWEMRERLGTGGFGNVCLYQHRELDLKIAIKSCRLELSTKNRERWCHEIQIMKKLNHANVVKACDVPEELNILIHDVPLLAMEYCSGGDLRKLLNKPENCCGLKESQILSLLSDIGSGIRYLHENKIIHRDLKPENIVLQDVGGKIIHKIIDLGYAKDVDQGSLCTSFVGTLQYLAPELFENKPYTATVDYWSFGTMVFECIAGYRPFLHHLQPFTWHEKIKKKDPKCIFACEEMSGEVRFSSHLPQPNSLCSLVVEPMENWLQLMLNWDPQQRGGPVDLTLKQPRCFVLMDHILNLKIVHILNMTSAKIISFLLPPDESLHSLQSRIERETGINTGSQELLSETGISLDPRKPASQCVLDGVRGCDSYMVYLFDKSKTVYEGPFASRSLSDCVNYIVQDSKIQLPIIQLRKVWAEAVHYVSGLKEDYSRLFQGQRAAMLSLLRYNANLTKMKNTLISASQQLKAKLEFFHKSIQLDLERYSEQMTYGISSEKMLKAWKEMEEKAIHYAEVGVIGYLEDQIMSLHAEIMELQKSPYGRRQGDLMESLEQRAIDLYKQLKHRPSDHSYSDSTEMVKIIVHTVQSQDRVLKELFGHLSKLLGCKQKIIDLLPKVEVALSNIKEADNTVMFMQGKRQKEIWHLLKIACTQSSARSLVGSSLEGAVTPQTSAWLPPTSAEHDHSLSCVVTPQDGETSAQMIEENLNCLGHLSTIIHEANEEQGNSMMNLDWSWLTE

[17] = target: T4, Inhibitor of nuclear factor kappa-B kinase subunit alpha (Homo sapiens); settings: at 1 µM
[18] = target: T5, Inhibitor of nuclear factor kappa-B kinase subunit beta (Homo sapiens) (UniProt O14920); settings: at 0.1 µM
T5 sequence (whole entry): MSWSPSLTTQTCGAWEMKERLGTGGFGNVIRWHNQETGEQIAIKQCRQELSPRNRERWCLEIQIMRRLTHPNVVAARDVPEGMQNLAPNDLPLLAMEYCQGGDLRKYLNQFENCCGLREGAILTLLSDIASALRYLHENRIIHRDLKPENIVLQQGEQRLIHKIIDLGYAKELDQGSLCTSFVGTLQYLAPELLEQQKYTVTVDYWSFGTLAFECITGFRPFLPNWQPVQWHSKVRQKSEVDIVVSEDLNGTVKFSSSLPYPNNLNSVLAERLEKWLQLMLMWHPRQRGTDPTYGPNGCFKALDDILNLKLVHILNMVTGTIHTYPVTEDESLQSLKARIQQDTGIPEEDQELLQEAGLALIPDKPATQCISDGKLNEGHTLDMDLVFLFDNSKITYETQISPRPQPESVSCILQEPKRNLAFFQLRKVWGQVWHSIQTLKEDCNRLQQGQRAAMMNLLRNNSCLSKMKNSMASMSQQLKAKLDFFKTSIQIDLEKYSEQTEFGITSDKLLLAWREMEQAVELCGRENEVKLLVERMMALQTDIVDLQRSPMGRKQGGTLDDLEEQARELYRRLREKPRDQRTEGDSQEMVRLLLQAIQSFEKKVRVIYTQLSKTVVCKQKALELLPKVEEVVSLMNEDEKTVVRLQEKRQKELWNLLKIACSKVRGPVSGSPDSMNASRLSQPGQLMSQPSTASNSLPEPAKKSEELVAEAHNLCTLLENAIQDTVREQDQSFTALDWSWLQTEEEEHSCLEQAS

[19] = target: T5, Inhibitor of nuclear factor kappa-B kinase subunit beta (Homo sapiens); settings: at 1 µM
[20] = target: T6, Inhibitor of nuclear factor kappa-B kinase subunit epsilon (Homo sapiens) (UniProt Q14164); settings: at 0.1 µM;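 further: mean inhibition of IKKε reported, from the GSK PKIS dataset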
T6 sequence (whole entry): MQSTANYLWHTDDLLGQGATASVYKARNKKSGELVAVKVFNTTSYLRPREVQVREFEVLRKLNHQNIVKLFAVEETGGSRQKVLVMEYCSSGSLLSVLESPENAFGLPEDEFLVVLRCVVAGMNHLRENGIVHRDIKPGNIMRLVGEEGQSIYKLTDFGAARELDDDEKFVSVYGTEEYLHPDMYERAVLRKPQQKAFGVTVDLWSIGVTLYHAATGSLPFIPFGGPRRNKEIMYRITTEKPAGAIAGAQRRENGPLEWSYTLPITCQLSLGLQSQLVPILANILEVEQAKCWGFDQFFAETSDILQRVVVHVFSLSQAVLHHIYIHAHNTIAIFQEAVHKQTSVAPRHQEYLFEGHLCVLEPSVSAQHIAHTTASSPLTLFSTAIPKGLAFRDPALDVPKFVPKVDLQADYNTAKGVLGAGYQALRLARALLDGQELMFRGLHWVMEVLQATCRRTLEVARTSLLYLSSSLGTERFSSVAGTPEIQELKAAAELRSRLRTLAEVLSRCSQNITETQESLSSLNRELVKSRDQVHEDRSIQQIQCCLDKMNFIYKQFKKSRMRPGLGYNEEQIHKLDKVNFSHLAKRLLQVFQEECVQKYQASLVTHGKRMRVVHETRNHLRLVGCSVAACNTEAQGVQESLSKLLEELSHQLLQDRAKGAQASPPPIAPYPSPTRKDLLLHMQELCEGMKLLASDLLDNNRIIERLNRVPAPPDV

| Structure (SMILES) | inhibition [1] [%] | inhibition [2] [%] | inhibition [3] [%] | inhibition [4] [%] | inhibition [5] [%] | inhibition [6] [%] | inhibition [7] [%] | inhibition [8] [%] | inhibition [9] [%] | inhibition [10] [%] | inhibition [11] [%] | inhibition [12] [%] | inhibition [13] [%] | inhibition [14] [%] | inhibition [15] [%] | inhibition [16] [%] | inhibition [17] [%] | inhibition [18] [%] | inhibition [19] [%] | inhibition [20] [%] |
| --- | --- | --- | --- | --- | --- | --- | --- | --- | --- | --- | --- | --- | --- | --- | --- | --- | --- | --- | --- | --- |
| CCn1c(-c2nonc2N)nc2cnc(Oc3cccc(NC(=O)c4ccc(N(C)C)cc4)c3)cc21 | 1.5 | -1.72 | -1.86 | -0.72 | 0.76 | 0.62 | 1.65 | -0.87 | 2.47 | -2.61 | -3.07 | 0 | 2.32 | 0.64 | 0.04 | 5.93 | 2.52 | 2.96 | 1.85 | 3.07 |
| CC(=O)NCc1cccc(C#Cc2cncnc2Nc2ccc(OCc3cccc(F)c3)c(Cl)c2)c1 | 1.37 | -0.72 | -2.28 | -1.17 | 0.49 | -1.34 | -0.33 | -4.32 | -2.4 | 2.94 | -1.56 | -0.13 | -2.39 | -0.56 | 1.55 | -0.42 | 3.17 | -1.42 | 1.29 | 0.37 |
| N#Cc1c(NC(=O)c2ccc(F)cc2)sc2c1CCCC2 | 0.08 | -1.47 | -1.93 | 1.06 | 0.48 | 1.32 | -1.48 | -4.06 | 1.29 | -0.62 | -1.09 | 0.33 | 0 | 0.61 | 1.89 | 5.73 | 4.51 | 1.94 | 4.15 | 2.43 |
| CC(C)COC(=O)c1ccc2c(c1)/C(=C/Nc1ccc(S(N)(=O)=O)cc1)C(=O)N2 | -0.52 | -0.82 | -1.99 | 3.8 | -1.43 | 0.18 | 2.64 | 4.22 | -2.78 | 2.57 | 1.92 | -0.06 | -0.44 | 7.86 | 47.2 | -1.06 | 3.25 | -0.4 | 6.93 | 46.2 |
| COc1cccc(-n2ncc3c(N/N=C/c4ccc(F)cc4)ncnc32)c1 | 1.41 | -0.75 | 2.6 | 3.46 | 19.1 | 0.55 | 17.3 | -4.22 | -5.29 | 2.72 | -1.38 | -1.23 | 0.38 | 4.77 | 15.9 | 12.3 | 6.86 | 5.69 | 3.91 | 14.1 |
| CNC(=O)c1cncc(/C=C/c2ccccc2Cl)c1 | -0.18 | 0.65 | 3.33 | 1.22 | 1.59 | 0.5 | 0.38 | 3.54 | 1.28 | 0.48 | -2.41 | 0.11 | -0.01 | 0.75 | 8.72 | 2.99 | -3.09 | -0.46 | 1.87 | 2.76 |
| CC1=C(C(=O)Nc2cc(Cl)c3[nH]ncc3c2)C(c2ccc(C(F)(F)F)cc2)CC(=O)N1 (stereo not given) | 2.49 | -1.04 | -1.39 | 2.86 | 6.37 | 1.38 | 4.61 | 3.72 | 1.77 | 6.22 | -1.96 | 0.58 | 0.72 | 3.06 | 1.13 | 4.43 | 4.34 | 3.26 | 5.73 | 4.64 |
